Results from PubChem BioAssay (NCI).
About 83,000 compounds went through this panel and 20% of them were active in at least one assay; those are over-represented in the sample as a whole.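 Single-concentration screen, 48 h exposure, 96-well plates. Endpoint: percent growth. Below 10 = active.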 Unmarked numbers belong to inactive results. Activity calls are given as the source filed them.

System: OVCAR-5 ovarian
Assay: NCI-60 one-dose screen, 48 h (100 = growth as untreated, 0 = no growth, -100 = all killed)
Conditions: 10 µM unless noted

Structure (SMILES) | growth
O=C(CCn1c[n+](CC(=O)c2ccc(F)cc2)c2ccccc21)Nc1cccc2cccnc12 | 79.6%
COc1cc(-c2nc(-c3ccccc3)[nH]c2-c2ccnc(NCCCNS(=O)(=O)c3cccc(F)c3)n2)ccc1Cl | 88.1%
N#Cc1c(NC(=O)c2cccc(C(F)(F)F)c2F)sc2c1CCC(=O)C2 | -6.14% (active)
COC[C@]12CCC(C)(C)C[C@H]1C1=CC[C@@H]3[C@@]4(C)CCCNC(C)(C)[C@@H]4CC[C@@]3(C)[C@]1(C)CC2 | 5.67% (active)

System: OVCAR-4 ovarian
Assay: as above
Conditions: 10 µM unless noted

Structure (SMILES) | growth [%]
CCOC(=O)C(=O)CC(=O)N1C(=S)NC(=O)C1CC(C)C (stereo not drawn) | 102
COC(=O)C(Cc1ccccc1)Nc1nc(NC(Cc2ccccc2)C(=O)OC)nc(N2CCOCC2)n1 (stereo not drawn) | 107
COc1c(N2CC3CCCNC3C2)c(F)cc2c(=O)c(C(=O)N/N=C/c3ccc(F)cc3)cn(C3CC3)c12 (stereo not drawn) | 90.5
CC(=O)C1=C(C)NC(NNC(N)=S)=NC1c1ccccc1 (stereo not drawn) | 78
Cn1cc(-c2nnc(N)nc2-c2c[nH]c3ccc(F)cc23)c2cc(F)ccc21 | 98.4
Oc1[nH]c2ccccc2c1Nn1c(N=N/C=c2/ccc3c(c2)C=NN=3)n[nH]c1=S | 84.6
Cc1ccc2c(c1)C13C(=C2Br)CCCN1C(=O)c1ccccc13 (stereo not drawn) | 91.8
CCO/C=N/C1=C(C#N)C(c2ccc(Cl)cc2)c2sc3c(CC)cccc3c2O1 (stereo not drawn) | 76.5
C=C(C=O)[C@@H]1CC[C@]2(COC(C)=O)CC[C@]3(C)C(CC[C@@H]4[C@@]5(C)CC[C@H](OC(C)=O)C(C)(C)[C@@H]5CC[C@]43C)[C@@H]12 (stereo partly drawn) | 16.2
